In assay [1] the test system is Klebsiella pneumoniae. Particulars: Concentration 32 ug.mL-1;; ASSAY_TEST Inhibition of Bacterial Growth; detection method Absorption (OD600); MEDIA CAMHB; plate type 384well; NBS; CORNING #3640; time 18 hr.
Assay [2] has as its system Candida albicans. To be noted: Concentration 32 ug.mL-1; ASSAY_TEST Inhibition of Fungal Growth; detection method Absorption (OD530).
Assay [3] has as its system Cryptococcus neoformans. To be noted: Concentration 32 ug.mL-1; ASSAY_TEST Inhibition of Fungal Growth; detection method Resazurin; Absorption (OD600-OD570); plate type 384well; NBS; CORNING #3640. For orientation: The colour change of resazurin is a common sign of viable cells or microbes.

Ten compounds from ChEMBL document CHEMBL4513146, “CO-ADD screening of Karazin Kharkiv National University (Ukraine) compounds” can be followed below.

Results with a measured potency or affinity are listed apart.

In the case of `CCc1nnc2c(S(=O)(=O)N(Cc3cc(F)cc(F)c3)c3cccc(F)c3)cccn12`, the Inhibition (as a rule, the relative decrease from the control value, in per cent) in assay [1] is on record as 12.81%; in assay [2], 4.8%; in assay [3] it was -5.16%.

`COc1ccc(-c2cc3c4nnc(SCC(=O)NCc5cccc(OC)c5OC)n4ccn3n2)cc1`: the Inhibition is listed as 6.86% in assay [1], 0.88% in assay [2] and -15.85% in assay [3].

On to `O=c1n(Cc2ccc3c(c2)OCO3)nc2c(S(=O)(=O)N3CCCC3)cccn12`, for which the Inhibition was 5.42% in assay [1], 0.37% in assay [2] and -5.87% in assay [3].

Take `Cc1ccc(NC(=O)CSc2nnc3n(CC4CCCO4)c(=O)c4sccc4n23)cc1F` (stereo not given): the Inhibition in assay [1] is listed as 6.62%; in assay [2] it was -2.27%; in assay [3] it was -15.18%.

As to `CC(C)c1nnc2c(=O)n(CC(=O)Nc3ccc(Br)cc3)c3ccccc3n12`, the results for the Inhibition in assay [1], in assay [2] and in assay [3] were 14.25%, 2.31% and -6.21%, respectively.

Turning to `COc1ccc(Cn2nc3ccc(-c4ccccc4)nn3c2=O)cc1F`, the Inhibition in assay [1] is recorded as 8.32%; in assay [2], 1.33%; in assay [3] it was -0.36%.

Turning to `Cc1cc(C)cc(NC(=O)Cn2nc3ccc(-c4ccc(C)c(C)c4)nn3c2=O)c1`, the Inhibition in assay [1] is given as 5.54%; in assay [2], 21.88%; in assay [3], -18.49%.

In the case of `COc1ccccc1-n1ccn2c(=O)n(Cc3ccc(F)cc3Cl)nc2c1=O`, the Inhibition was 1.73% in assay [1], 3.67% in assay [2] and -6.11% in assay [3].

In the case of `CC(C)Cn1c(=O)c2sccc2n2c(=O)n(Cc3ccc(N4CCCC4=O)cc3)nc12`, the Inhibition is reported as 9.72% in assay [1], 1.08% in assay [2] and -27.68% in assay [3].

Take `Cc1nnc2ccc(S(=O)(=O)N(Cc3ccc(Cl)cc3)c3cccc(F)c3)cn12`: the Inhibition in assay [1] is given as 9.13%; in assay [2] it was 3.61%; in assay [3], -11.42%.
